Experimental data: PubChem BioAssay AID1159580 (chemical genetic matrix, 2015)
Hit rate of the full screen: of about 5,500 compounds, about 2,000 (36%) were called active. Another 18% or so got no clear call; they are omitted. No stated cut-off is given here; in the data, active means normalized growth mostly below about 0.91 (no sharp cut-off); inconclusive means no clear call, values can overlap the other calls; inactive means mostly above about 0.92. The list shows a part of the results.

Experiment: chemical genetic growth profiling, strain panel (AID 1159580);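 further: tested at 20 µM; growth read once vehicle control cultures reached saturation at 30 °C; 1 = growth at the plate median or of vehicle wells; lower values mean less growth of the strain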
Settings: growth OD

Measured: normalized growth

COc1c(N2CCNC(C)C2)c(F)cc2c(=O)c(C(=O)O)cn(C3CC3)c12 (configuration not stated)
active: S. cerevisiae deletion strains, locus YLR320W, strain mms22, active compounds read low 0.75 | S. cerevisiae deletion strains, locus YML032C, strain rad52, active compounds read low 0.492 | S. cerevisiae deletion strains, locus YNL250W, strain rad50, active compounds read low 0.868
inactive: S. cerevisiae deletion strains, locus YJR075W, strain HOC1, active compounds read low 0.989 | S. cerevisiae deletion strains, locus YKL009W, strain mrt4, active compounds read low 1.02 | S. cerevisiae deletion strains, locus YKL068W, active compounds read low 0.997 | S. cerevisiae deletion strains, locus YKL085W, strain MDH1 (second series), active compounds read low 0.995 | S. cerevisiae deletion strains, locus YKL085W, strain MDH1, active compounds read low 0.995 | S. cerevisiae deletion strains, locus YKL160W, strain elf1, active compounds read low 0.975 | S. cerevisiae deletion strains, locus YKL190W, strain CNB1, active compounds read low 1.01 | S. cerevisiae deletion strains, locus YKR001C, strain vps1, active compounds read low 0.996 | S. cerevisiae deletion strains, locus YKR026C, strain gcn3, active compounds read low 0.987 | S. cerevisiae deletion strains, locus YKR091W, strain srl3, active compounds read low 0.98 | S. cerevisiae deletion strains, locus YLL001W, strain dnm1, active compounds read low 0.998 | S. cerevisiae deletion strains, locus YLL026W, active compounds read low 0.985 | S. cerevisiae deletion strains, locus YLL041C, strain sdh2, active compounds read low 0.988 | S. cerevisiae deletion strains, locus YLR027C, strain aat2, active compounds read low 0.99 | S. cerevisiae deletion strains, locus YLR039C, strain RIC1, active compounds read low 0.837 | S. cerevisiae deletion strains, locus YLR058C, strain SHM2, active compounds read low 1 | S. cerevisiae deletion strains, locus YLR102C, strain apc9, active compounds read low 0.988 | S. cerevisiae deletion strains, locus YLR113W, strain HOG1, active compounds read low 1.03 | S. cerevisiae deletion strains, locus YLR221C, strain rsa3, active compounds read low 0.975 | S. cerevisiae deletion strains, locus YLR258W, strain gsy2, active compounds read low 0.987 | S. cerevisiae deletion strains, locus YLR262C, strain YPT6 (second series), active compounds read low 0.915 | S. cerevisiae deletion strains, locus YLR262C, strain YPT6, active compounds read low 0.846 | S. cerevisiae deletion strains, locus YLR268W, strain sec22, active compounds read low 0.988 | S. cerevisiae deletion strains, locus YLR330W, strain CHS5, active compounds read low 1.01 | S. cerevisiae deletion strains, locus YLR342W, strain FKS1 (second series), active compounds read low 0.881 | S. cerevisiae deletion strains, locus YLR342W, strain FKS1, active compounds read low 0.972 | S. cerevisiae deletion strains, locus YLR357W, strain rsc2, active compounds read low 0.934 | S. cerevisiae deletion strains, locus YLR370C, strain arc18, active compounds read low 0.978 | S. cerevisiae deletion strains, locus YLR371W, strain rom2, active compounds read low 0.989 | S. cerevisiae deletion strains, locus YLR384C, strain iki3, active compounds read low 0.995 | S. cerevisiae deletion strains, locus YLR418C, strain cdc73, active compounds read low 0.973 | S. cerevisiae deletion strains, locus YML016C, strain PPZ1, active compounds read low 1.01 | S. cerevisiae deletion strains, locus YML120C, strain ndi1, active compounds read low 0.984 | S. cerevisiae deletion strains, locus YML124C, strain tub3, active compounds read low 0.985 | S. cerevisiae deletion strains, locus YMR058W, strain fet3, active compounds read low 0.992 | S. cerevisiae deletion strains, locus YMR078C, strain ctf18, active compounds read low 0.974 | S. cerevisiae deletion strains, locus YMR125W, strain sto1, active compounds read low 0.928 | S. cerevisiae deletion strains, locus YMR129W, active compounds read low 0.974 | S. cerevisiae deletion strains, locus YMR205C, strain PFK2, active compounds read low 0.996 | S. cerevisiae deletion strains, locus YMR223W, strain ubp8, active compounds read low 0.999 | S. cerevisiae deletion strains, locus YMR231W, strain pep5, active compounds read low 0.993 | S. cerevisiae deletion strains, locus YMR263W, strain SAP30, active compounds read low 1.01 | S. cerevisiae deletion strains, locus YMR307W, strain GAS1, active compounds read low 0.845 | S. cerevisiae deletion strains, locus YNL067W, strain RPL9B, active compounds read low 1 | S. cerevisiae deletion strains, locus YNL071W, strain lat1, active compounds read low 0.985 | S. cerevisiae deletion strains, locus YNL128W, strain TEP1, active compounds read low 1.03 | S. cerevisiae deletion strains, locus YNL153C, strain GIM3, active compounds read low 1.01 | S. cerevisiae deletion strains, locus YNL183C, strain NPR1, active compounds read low 0.983 | S. cerevisiae deletion strains, locus YNL209W, strain ssb2, active compounds read low 0.986 | S. cerevisiae deletion strains, locus YNL233W, strain BNI4, active compounds read low 1.01 | S. cerevisiae deletion strains, locus YNL248C, strain rpa49, active compounds read low 0.917 | S. cerevisiae deletion strains, locus YNL271C, strain bni1, active compounds read low 1 | S. cerevisiae deletion strains, locus YNL298W, strain CLA4, active compounds read low 1.02 | S. cerevisiae deletion strains, locus YNL307C, strain MCK1, active compounds read low 1 | S. cerevisiae deletion strains, locus YNL322C, strain KRE1 (second series), active compounds read low 0.967 | S. cerevisiae deletion strains, locus YNL322C, strain KRE1, active compounds read low 1.01 | S. cerevisiae deletion strains, locus YNR049C, strain mso1, active compounds read low 0.963 | S. cerevisiae deletion strains, locus YNR052C, strain pop2, active compounds read low 1 | S. cerevisiae deletion strains, locus YOL006C, strain TOP1, active compounds read low 0.936 | S. cerevisiae deletion strains, locus YOL012C, strain htz1 0.555 | S. cerevisiae deletion strains, locus YOL147C, strain pex11, active compounds read low 1 | S. cerevisiae deletion strains, locus YOR001W, strain rrp6, active compounds read low 0.986 | S. cerevisiae deletion strains, locus YOR061W, strain CKA2, active compounds read low 1.01 | S. cerevisiae deletion strains, locus YOR069W, strain VPS5, active compounds read low 1.01 | S. cerevisiae deletion strains, locus YOR070C, strain gyp1, active compounds read low 0.994 | S. cerevisiae deletion strains, locus YOR080W, strain dia2, active compounds read low 0.97 | S. cerevisiae deletion strains, locus YOR083W, strain WHI5, active compounds read low 1 | S. cerevisiae deletion strains, locus YOR106W, strain vam3, active compounds read low 0.994 | S. cerevisiae deletion strains, locus YOR136W, strain idh2, active compounds read low 1 | S. cerevisiae deletion strains, locus YOR144C, strain elg1, active compounds read low 0.998 | S. cerevisiae deletion strains, locus YOR184W, strain ser1, active compounds read low 0.99 | S. cerevisiae deletion strains, locus YOR231W, strain MKK1, active compounds read low 1.01 | S. cerevisiae deletion strains, locus YOR265W, strain rbl2, active compounds read low 0.984 | S. cerevisiae deletion strains, locus YOR270C, strain vph1, active compounds read low 0.896 | S. cerevisiae deletion strains, locus YOR290C, strain snf2, active compounds read low 0.951 | S. cerevisiae deletion strains, locus YOR316C, strain cot1, active compounds read low 0.995 | S. cerevisiae deletion strains, locus YPL051W, strain arl3, active compounds read low 0.975 | S. cerevisiae deletion strains, locus YPL055C, strain LGE1, active compounds read low 0.992 | S. cerevisiae deletion strains, locus YPL078C, strain atp4, active compounds read low 0.99 | S. cerevisiae deletion strains, locus YPL106C, strain sse1, active compounds read low 0.946 | S. cerevisiae deletion strains, locus YPL240C, strain hsp82, active compounds read low 0.986 | S. cerevisiae deletion strains, locus YPL241C, strain CIN2, active compounds read low 1.01 | S. cerevisiae deletion strains, locus YPL256C, strain CLN2, active compounds read low 0.956 | S. cerevisiae deletion strains, locus YPR119W, strain clb2, active compounds read low 0.997 | S. cerevisiae deletion strains, locus YPR141C, strain kar3, active compounds read low 1 | S. cerevisiae deletion strains, locus YPR163C, strain tif3, active compounds read low 1 | S. cerevisiae deletion strains, locus YPR167C, strain met16, active compounds read low 0.996 | S. cerevisiae deletion strains, strain wtn01, active compounds read low 0.996 | S. cerevisiae strains, strain wild type, active compounds read low 1.01
